Source: PubChem (National Center for Advancing Translational Sciences (NCATS))
In the library only some 13% were active in any assay of this set; here they are far more common.
HCMV inh – human cytomegalovirus inhibition; hit rate 4.5% among 410,000; activity change, negative = inhibition, % at 57.5 µM; HFF cells, HCMV-luciferase reporter, 72 h; hits give low values; AID 1259415; in the data active = activity change below about -60%; inconclusive = no clear call, values can overlap the other calls; inactive = above about -39%
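Luciferase read-out from HCMV-luciferase-infected HFFs (MOI 1 PFU/cell) 72 h post infection at 37C; compounds added after 16 h cell attachment; activity normalized between buffer-only basal and Salinomycin (10uM) inhibitor controls.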
HCV inh – HCV inhibition. AID 651820. Huh7.5.1 HCVcc-Cre infection, luciferase reporter, 44 h. Potency, µM (series often up to 41.8 µM), for the others: top-dose activity change, negative = inhibition, usual class: inhibitors. hit rate 3.4% among 340,000; note: potency is the fitted concentration of half-maximal effect
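Cells (1,000/well) were plated 4 h before compound, then infected with HCVcc-Cre virus (~0.5 moi). After 44 h further culture, infection was read as luciferase luminescence following a 15 min substrate incubation at room temperature.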
Pf growth 96h – P. falciparum growth inhibition at 96 hour, primary screen for plastid delayed-death inhibitors; AID 504834; hit rate 6.9% among 320,000; Potency, µM (highest dose often 28.7 µM), without a hit: top-dose activity change, negative = inhibition, hits mostly inhibitors; P. falciparum luciferase reporter growth, 96 h; note: potency is the fitted concentration of half-maximal effect
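Luminescence readout: decreased luciferase signal marks inhibited growth of reporter-expressing P. falciparum in infected red cells (2% hematocrit, 0.05% parasitemia final), exposed to compound two generations (96 h, 37 C, 5% CO2).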
Pf growth 48h – P. falciparum growth inhibition at 48 hours (one generation) | P. falciparum luciferase growth in erythrocytes, 48 h | Potency, µM (highest dose often 28.7 µM), for the others: at the top dose activity change, negative = inhibition, usual class: inhibitors | hit rate 5.9% among 310,000 | AID 504832; note: potency is the fitted concentration of half-maximal effect
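Luminescence readout; reporter = integrated firefly luciferase in P. falciparum. RBC culture at 2% hematocrit, 0.1% parasitemia final, 37 C/5% CO2; decreased signal taken as growth inhibition.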
The depositor's hits bear a star; ? = inconclusive; nt = not tested or not shown; ! = not confirmed by another sample. Unless noted, calls come from the whole dose curve; as a rule, active = well fitted inhibition curve with a large enough effect; inconclusive = small, poorly fitted or top-dose-only effect, or another doubt; inactive = no such curve, though single readings can be large or run the other way. % is set by controls: 0 for no effect and ±100 for the full control effect.

SMILES	HCMV inh	HCV inh	Pf growth 96h	Pf growth 48h
Cc1ccc(N2C(=O)CCSC23C(=O)N(Cc2ccccc2)c2ccccc23)cc1F (centres undefined)	0	nt	nt	nt
COc1ccc(CN2CCN(C(=O)c3ccc(S(=O)(=O)NCc4ccco4)cc3)CC2)cc1	-83*	?	-2%	?
Cc1nn(-c2ccccc2)c2c1C(c1cccnc1)N1C=C(S(=O)(=O)N3CCCCC3)C=CC1=N2 (centres undefined)	28	14%	53%	1.9µM*
S=C(Nc1ccccc1)N1CCN(C(=S)c2ccccc2)CC1	-102*	4%	3%	86%
O=[N+]([O-])c1cc(/C=N/N/C(=N/c2ccccn2)c2ccccn2)ccc1O	-83*	?	?	0%
Cn1cnc(S(=O)(=O)N2CCCC(C(=O)NCc3ccccc3)C2)c1 (centres undefined)	18	nt	nt	nt
COc1ccc(C(C)=NOC(=O)c2c(-c3ccccc3Cl)noc2C)cc1CN1CCOCC1	-60*	nt	nt	nt
CC1=NN(c2ccccc2)C(=O)C1N=Nc1ccc(S(N)(=O)=O)cc1 (centres undefined)	25	16%	-10%	?
Cc1c(C(=O)N(Cc2ccc(N(C)C)cc2)CC2CCCO2)oc2ccc(Cl)cc12 (centres undefined)	42	nt	nt	nt
CCOc1ccccc1NC(=O)c1sc2nc(C)nc(N3CCOCC3)c2c1C	-30	?	-7%	?
C=CCOC(=O)C1=C(C)NC(SCC(=O)Nc2ccccc2)=C(C#N)C1c1ccco1 (centres undefined)	-15	?	?	9.3µM*
O=C(CN1C(=O)/C(=C/c2ccc(F)cc2)SC1=S)N1CCN(CCc2ccccn2)CC1	?	?	15µM*	8%
CSCCC(NS(=O)(=O)c1ccc(C)cc1)C(=O)NC1CCCCC1 (centres undefined)	-29	-8%	-30%	-1%
COc1nc2ccccc2c(=O)n1-c1ccc(Cl)cc1	-61*	3%	-27%	-28%
C[N+](C)(C)CCOC(=O)CCC(=O)OCC[N+](C)(C)C	-77*!	-15%	7%	5%
Cc1cc(C)nc(-n2nc(C)c3c2NC(=O)CC3c2cc(F)ccc2F)n1 (centres undefined)	-18	nt	nt	nt
CN1CCN(C(=O)c2cnn3c(C(F)(F)F)cc(-c4ccc5c(c4)OCO5)nc23)CC1	38	5%	-28%	-25%
C[C@H](NC(=O)c1nc[nH]c1C(=O)N[C@@H](Cc1ccccc1)C(=O)OCc1ccccc1)C(=O)OC(C)(C)C	29	18%	?	7.4µM*
CCc1cc2c(cc3c(=O)n(CCCC(=O)NCc4cccc(Cl)c4)ncn32)s1	-31	nt	nt	nt
COC(=O)c1scc(C#N)c1N/N=C(\C#N)S(=O)(=O)c1ccc(Cl)cc1	-97*	?	-24%	3%
FC(F)(F)c1ccc2c(c1)nnn2C1CCN(Cc2nnnn2Cc2ccccc2)CC1	-6	-21%	10µM*	7.4µM*
Oc1ccc(Cl)cc1C1=NNC(c2cccs2)C1 (centres undefined)	16	?	12µM*	3.3µM*
CC(C)CN(C(=O)CN1CCCCCC1)c1c(N)n(CC(C)C)c(=O)[nH]c1=O	52	11%	?	-11%
CCC1CN(C(=O)Nc2cc(Cl)ccc2C(=O)OC)c2ccccc2S1 (centres undefined)	17	nt	nt	nt
N=c1c2c(-c3ccccc3)c(-c3ccccc3)n(Cc3ccco3)c2ncn1CCCn1ccnc1	-97*	?	?	1.9µM*
SMILES	HCMV inh	HCV inh	Pf growth 96h	Pf growth 48h
Cc1cc(C)c2nc(NNC(=O)c3ccc(S(=O)(=O)N4CCCC(C)C4)cc3)sc2c1 (centres undefined)	-98*	7.9µM*	2.3µM*	?
Cc1ccc(NC(=O)C2CCN(S(=O)(=O)c3ccc4[nH]c5c(c4c3)CCCCC5)CC2)cc1	0	nt	nt	nt
COc1ccc(CNc2nn3c(-c4cccc(C(=O)N(C)C)c4)cnc3s2)cc1	-66*	nt	nt	nt
Cc1ccc(/C=C2/NC(=O)N(c3ccccc3)C2=O)o1	?	-15%	-6%	104%
C=CCn1cnc2c(c1=O)c1nc3ccccc3nc1n2/N=C/c1cc(OC)c(OC)c(OC)c1	-14	?	5.9µM*	3.7µM*
CC(=O)c1ccc(NC(=S)Nc2ccn(Cc3ccc(Br)cc3)n2)cc1	24	-2%	?	-19%
O=C(NC(=S)NC1CCS(=O)(=O)C1)c1ccccc1 (centres undefined)	-29	7%	?	-2%
Cc1cc2nc(CS)[nH]c2cc1C	-17	?	?	?
Cc1nn(C)c2c1c(C(F)(F)F)cc(=O)n2C(C)C(=O)Nc1ccccc1F (centres undefined)	1	nt	nt	nt
CC1=C[C@@H](O)CC(C)(C)[C@@H]1/C=C/C(C)=C/C=C/C(C)=C/C=C/C=C(C)/C=C/C=C(C)/C=C/C1=C(C)C[C@H](O)CC1(C)C	nt	nt	4.3µM*	?
CCOc1ccc(C(C)NC(=O)Cc2ccccc2)cc1OCC (centres undefined)	-1	24%	2.1µM*	2.3µM*
Cc1c(Cl)cccc1NS(=O)(=O)c1ccc(-c2cnc(C3CC3)o2)cc1	-80*	nt	nt	nt
CCOc1ccc(NC(=O)CCn2c(=O)c3cccn3c3cccnc32)cc1	-17	nt	nt	nt
CCc1cccc(CC)c1NC(=O)c1cc(S(=O)(=O)N2CCc3ccccc32)cn1C	-30	nt	nt	nt
C=CCSc1nnc2c(n1)[nH]c1c(C)cccc12	-37	7.9µM*	12µM*	nt
Cc1ccc(-c2csc(C(O)c3cccc(Cl)c3)n2)cc1C (centres undefined)	-8	nt	nt	nt
COC(=O)[C@@H]1[C@@H](CO)[C@@H]2Cn3c(ccc(Br)c3=O)[C@@H]2N1C	0	nt	nt	nt
CCn1ccnc1CN1CCc2c([nH]c3ccccc23)C1C(C)(C)C (centres undefined)	1	?	32%	4.7µM*
CC1CCN(C(=O)c2ncn3c2C(=O)N[C@H](C)C3)CC1	-2	nt	nt	nt
Nc1cccc2c(O)cccc12	-102*	22%	nt	nt
COc1cc(C(C(=O)NC2CCCCC2)N(C(=O)c2snc(C(N)=O)c2N)c2ccc(C)cc2)ccc1O (centres undefined)	16	?	0%	7.4µM*
CCN(CC)CCN(Cc1cc2cc3c(cc2[nH]c1=O)OCO3)C(=S)NCC(C)C	-22	?	3.7µM*	?
CCCCCc1nc2ccccc2c(=O)n1-c1ccc(Cl)cc1[N+](=O)[O-]	4	9%	13µM*	4.7µM*
Cc1ccc(C(=O)Nc2ccc(-n3c(C)nc4ccccc4c3=O)cc2)cc1[N+](=O)[O-]	-31	nt	nt	nt
COc1ccc(CCN2CCCC(CN(C)Cc3cc(OC)ccc3OC)C2)cc1 (centres undefined)	-9	10µM*	15µM*	?
CCCS(=O)(=O)n1nc(-c2ccc(Br)cc2)cc1N	-39	-24%	-17%	19%
CC1(C)CC(=O)C(C=NCCN2CCN(CCc3ccccc3)CC2)=C(O)C1	31	11µM*	?	?
